Where “and” joins values, the source holds several entries; their conditions need not be identical. Equal values may be shown once. Calls of active or inactive are those of the source.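 Rule for the calls, unless noted: active = compounds whose cell count with miR-34 switched on is under 0.7 times the count with it off; inactive = the rest.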

The values that follow come from PubChem BioAssay.

A short description of experiment [1]: compounds altering circadian rhythm period length – cell-based, LOPAC library, luminescence reporter (AID 2774; call rule not given here;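 note: values are relative to mean of DMSO wells on each plate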). Conditions: circadian reporter cells, at 7 µM, actives lie on both sides.
In experiment [2] the test system is Hepatitis C virus NS3 helicase. Briefly: blockers of NS3h binding to ssDNA – biochemical, fluorescence polarization, LOPAC1280 library, primary screen (AID 687035; in the data active = inhibition above about 37%). The following applies: Purified HCV NS3 helicase, Cy5-dT15 ssDNA binding fluorescence polarization; stronger effect = higher value; concentration not given here. In general terms: Polarisation of emitted light reports the rotation of a fluorescent probe.

Experiment [3] can be described thus: compounds altering Cy5-DNA-NS3h complex signal – biochemical, LOPAC1280, artefact control for HCV NS3 helicase inhibitor project (AID 687037; call rule not given here). The following applies: Cy5-DNA-NS3h complex fluorescence interference counterscreen.
Experiment [4] is described as follows: viability loss with induced miR-34 in A549 – imaging, A549 dox-inducible miR-34, nuclei and caspase counts, primary screen (AID 1347080). Conditions: A549 miR-34 inducible, Hoechst nuclei count, 48 h.
Experiment [5] can be described thus: blockers of cellular phospholipid synthesis – cell-based, LOPAC library, screen 4, primary screen (AID 1347384; call rule not given here). The following applies: animal cells, phospholipid biosynthesis inhibition screen; at 10 µM.
The nature of experiment [6]: galactose survival enhancers in mitochondrial complex I cybrids – cell-based, galactose medium, ATP luminescence, primary screen (AID 1645843;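 active = z-score of at least 1.8 in each of two replicates, scored against plate mean and spread of sample wells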;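 note: positive z means more ATP and so rescue of galactose-driven cybrid death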). Conditions: complex I mutant cybrid cells, 72 h, stronger effect = higher value.
The nature of experiment [7]: compounds altering viability of human ES cells (AID 493140; call rule not given here;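 note: cells exposed to compounds for four days before counting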). Conditions: human embryonic stem cell survival screen; stronger effect = higher value.
A short description of experiment [8]: chitosan synthesis blockers in C. neoformans – flow cytometry, Cibacron Brilliant Red staining (AID 1347148; call rule not given here;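 note: compound exposure lasted three days at 37 degrees C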). Conditions: Cryptococcus neoformans chitosan, stronger effect = lower value; at 10 µM unless noted. Background: A flow cytometer gives signals particle by particle.
A short description of experiment [9]: MELAS cybrid and Rieske KO viability enhancers – cell-based, MELAS cybrids, Rieske KO mouse fibroblasts, CellTiter-Glo, primary screen (AID 1508586;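 active = mean z-score across replicates of 1.96 or higher in either the MELAS or the Rieske mutant cell line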;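 note: z relative to plate mean and SD of compound and empty wells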). The following applies: low glucose. For orientation: In ATP-based viability assays light output follows the ATP content of the culture.
Setting [10] is: measured here: relative caspase fold change +Dox/-Dox.
Setting [11] is: measured here: total cells with miR-34 induction, stronger effect = lower value.
Setting [12] is: measured here: total cells without miR-34 induction.
[13] abbreviates: stronger effect = lower value, cell number ratio, induced over uninduced.
Where [14] appears, read: MELAS cybrid survival, CellTiter-Glo 48 h, stronger effect = higher value.
The mark [15] stands for this setting: Rieske KO mouse fibroblast survival, CellTiter-Glo 72 h.

`C[C@@H]1O[C@H](C[N+](C)(C)C)C[C@H]1O`: the period change in [1] is -0.03 h (inactive). For the same compound, in [2], the inhibition is -2% (inactive). In [3], the fluorescence ratio (interference) was 1 (inactive). Besides, the fold change in experiment [4] (stronger effect = lower value) is 1.05 (inactive); in experiment [4] (setting [10]) it was 1.87. Further, the values for the cell count in [4] (setting [11]) and in [4] (setting [12]) were 10900 and 10400, respectively. In experiment [5], the outcome was inactive. Besides, the z-score in [6] was 0.675 (inactive).

For the compound `CCCCC/C=C\C/C=C\C/C=C\C/C=C\CCCC(N)=O`, the survival in [7] is 110 (inactive). The fold change is 1.05 (inactive) and 1.02 (inactive) in [4] (stronger effect = lower value); 1.34 and 1.46 in [4] (setting [10]). Further, the cell count is 6020 and 5980 in experiment [4] (setting [11]); 5750 and 5890 in experiment [4] (setting [12]). For the same compound, the fold fluorescence in experiment [8] was 4.13 (inactive).

Take `N#CC(=Cc1ccc(O)c(O)c1)C(N)=S`: in [1], the period change was -0.06 h (inactive). Besides, in experiment [2], the inhibition is 3% (inactive). Further, the fluorescence ratio (interference) in experiment [3] is 0.9 (inactive). Besides, the fold change in experiment [4] (stronger effect = lower value) was 0.981 (inactive); in experiment [4] (setting [10]), 1.34. Besides, the cell count in experiment [4] (setting [11]) is 9410; in [4] (setting [12]), 9590. The outcome in experiment [5] was inactive. Further, in experiment [6], the z-score is -0.465 (inactive).

For the compound `C=CCN1CCC23c4c5ccc(O)c4O[C@H]2C(=O)CC[C@@]3(O)C1C5` (stereo partly drawn), the period change in experiment [1] is -0.035 h (inactive). In addition, in [2], the inhibition was -4% (inactive). Besides, the fluorescence ratio (interference) in experiment [3] was 1 (inactive). In addition, the fold change in [4] (stronger effect = lower value) was 1.07 (inactive); in experiment [4] (setting [10]), 1.06. Also, the cell count in experiment [4] (setting [11]) is 11300; in [4] (setting [12]) it was 10600. In addition, the call in experiment [5] was inactive. Besides, in experiment [6], the z-score is 0.37 (inactive).

Turning to `NC(CCP(=O)(O)O)C(=O)O` (stereo not drawn), in experiment [1], the period change is 0.135 h (inactive). Further, the inhibition in experiment [2] is -3% (inactive). In [3], the fluorescence ratio (interference) is 1 (inactive). Further, the fold change in experiment [4] (stronger effect = lower value) is 1.04 (inactive); in [4] (setting [10]), 2.08. Further, the cell count in [4] (setting [11]) worked out at 10400; in [4] (setting [12]), 9940. For the same compound, in [5], the result was inactive. Moreover, in [6], the z-score is 0.32 (inactive).

For `CC1OC(OC2CC(O)[C@]3(CO)[C@H]4C(O)C[C@]5(C)C(C6=CC(=O)OC6)CC[C@]5(O)[C@@H]4CC[C@]3(O)C2)C(O)C(O)C1O` (stereo partly drawn), the fold change was 0.851 (inactive) in [4] (setting [13]) and 1.17 in [4] (setting [10]). The cell count in experiment [4] (setting [11]) was 388; in experiment [4] (setting [12]), 456. In addition, the figures for the z-score in experiment [9] (setting [14]) and in experiment [9] (setting [15]) were 0.346 (inactive) and -0.151, respectively.

Consider `C[C@]12CCC(O)CC1=CC[C@@H]1[C@H]2CC[C@]2(C)C(=O)CC[C@@H]12` (stereo partly drawn), for which the fold change was 0.867 (inactive) in [4] (stronger effect = lower value) and 0.858 in [4] (setting [10]). Also, the cell count in experiment [4] (setting [11]) is 8270; in [4] (setting [12]), 9530. For the same compound, the z-score in [9] (setting [14]) was -0.412 (inactive); in experiment [9] (setting [15]), 0.289.

In the case of `COCC1OC(=O)c2coc3c2[C@@]1(C)C1=C(C3=O)[C@@H]2CCC(=O)[C@@]2(C)CC1OC(C)=O` (stereo partly drawn), the fold change in [4] (setting [13]) was 0.933 (inactive); in [4] (setting [10]), 0.632. Also, the cell count in [4] (setting [11]) is 3850; in experiment [4] (setting [12]) it was 4130. Besides, the figures for the z-score in [9] (setting [14]) and in experiment [9] (setting [15]) were 3.45 (active) and -0.534, respectively.

As for `NC(N)=NOCCC(N)C(=O)O` (stereo not drawn), in experiment [2], the inhibition was 0% (inactive). In addition, the fluorescence ratio (interference) in experiment [3] is 1.1 (inactive). Further, the fold change was 0.949 (inactive) in experiment [4] (stronger effect = lower value) and 1.82 in experiment [4] (setting [10]). Also, the cell count in [4] (setting [11]) was found to be 9120; in [4] (setting [12]), 9610. In addition, the outcome in experiment [5] was inactive. Besides, the z-score in experiment [6] is 0.49 (inactive).

With `C=CC[C@@]1(O)CC[C@H]2[C@@H]3CCC4=CC(=O)CCC4=C3C=C[C@@]21C`, the fold change in [4] (setting [13]) was 0.88 (inactive); in experiment [4] (setting [10]) it was 0.451. Moreover, the results for the cell count in experiment [4] (setting [11]) and in experiment [4] (setting [12]) were 7350 and 8350, respectively. The z-score is -0.295 (inactive) in experiment [9] (setting [14]) and -0.164 in experiment [9] (setting [15]).

Take `O=[N+]([O-])C=Cc1ccc2c(c1)OCO2`: the results for the fold change in experiment [4] (setting [13]) and in [4] (setting [10]) were 0.859 (inactive) and 0.554, respectively. Also, the cell count in [4] (setting [11]) was 5450; in experiment [4] (setting [12]), 6350. Moreover, the z-score was 0.246 (inactive) in [9] (setting [14]) and -0.259 in [9] (setting [15]).

Regarding `CN(C)C1C(=O)C(C(N)=O)=C(O)[C@@]2(O)C(=O)C3=C(O)c4c(O)cccc4[C@@](C)(O)[C@H]3C(O)[C@@H]12` (stereo partly drawn), the fold change in [4] (setting [13]) is 0.897 (inactive); in experiment [4] (setting [10]), 0.837. In addition, the cell count in experiment [4] (setting [11]) worked out at 7930; in experiment [4] (setting [12]) it was 8840. Further, the z-score in experiment [9] (setting [14]) is -0.21 (inactive); in experiment [9] (setting [15]), 0.479.

`COc1ccc(S(=O)(=O)N(CCO)c2ccccc2CN(C)CC=Cc2ccc(Cl)cc2)cc1`: the fold change was 0.937 (inactive) in experiment [4] (setting [13]) and 0.634 in experiment [4] (setting [10]). Moreover, the results for the cell count in experiment [4] (setting [11]) and in [4] (setting [12]) were 5210 and 5560, respectively. Besides, the z-score is -0.474 (inactive) in [9] (setting [14]) and -0.774 in [9] (setting [15]).

Regarding `C[C@]12CCC(O)C[C@@H]1CC[C@@H]1[C@H]2CC[C@]2(C)C(=O)CC[C@@H]12` (stereo partly drawn), the fold change in [4] (stronger effect = lower value) is 0.933 (inactive); in experiment [4] (setting [10]), 1.48. The cell count was 7540 in experiment [4] (setting [11]) and 8080 in [4] (setting [12]). The values for the z-score in experiment [9] (setting [14]) and in experiment [9] (setting [15]) were -0.116 (inactive) and -0.417, respectively.

`NC(CC(=O)N1CCn2c(nnc2C(F)(F)F)C1)Cc1cc(F)c(F)cc1F` (stereo not drawn): the fold change in experiment [4] (setting [13]) is 0.922 (inactive); in experiment [4] (setting [10]) it was 0.671. Moreover, the cell count in experiment [4] (setting [11]) was 9670; in [4] (setting [12]) it was 10500. For the same compound, the figures for the z-score in experiment [9] (setting [14]) and in experiment [9] (setting [15]) were -0.323 (inactive) and 0.499, respectively.

On to `CCC1C=CC=CCC(C)C(O)[C@@](C)(O)C(=O)C(C)[C@@H](O)C(C)C(=O)C(C)C(O)C(C)C=CC(=O)OC2C(C)[C@]3(CCC(C)C(CC(C)O)O3)OC(CC1)[C@H]2C` (stereo partly drawn), for which the fold change in experiment [4] (setting [13]) was 1.1 (inactive); in experiment [4] (setting [10]), 0.572. Also, the figures for the cell count in experiment [4] (setting [11]) and in [4] (setting [12]) were 3070 and 2800, respectively. The figures for the z-score in experiment [9] (setting [14]) and in experiment [9] (setting [15]) were -0.13 (inactive) and -0.402, respectively.

For `Cc1sc2c(c1C)C(c1ccc(Cl)cc1)=NC(CC(=O)OC(C)(C)C)c1nnc(C)n1-2` (stereo not drawn), the fold change in experiment [4] (stronger effect = lower value) was 0.954 (inactive); in [4] (setting [10]), 0.485. The cell count in experiment [4] (setting [11]) stood at 5260; in experiment [4] (setting [12]) it was 5520. Also, the z-score was 0.154 (inactive) in [9] (setting [14]) and -3.85 in experiment [9] (setting [15]).

Turning to `C=C1C[C@@H]2[C@@H](CC[C@@]3(C)C(=O)CC[C@@H]23)[C@@]2(C)C=CC(=O)C=C12`, the fold change was 1.01 (inactive) in experiment [4] (stronger effect = lower value) and 1.02 in experiment [4] (setting [10]). For the same compound, the cell count in experiment [4] (setting [11]) stood at 7640; in [4] (setting [12]), 7540. In addition, the z-score is -0.495 (inactive) in experiment [9] (setting [14]) and 0.156 in [9] (setting [15]).

`CC=C(C)C(=O)NC(c1ccccc1)C(O)C(=O)OC1C[C@@]2(O)C(OC(=O)c3ccccc3)[C@@H]3[C@]4(OC(C)=O)COC4CC(O)[C@@]3(C)C(=O)C(OC(C)=O)C(=C1C)C2(C)C` (stereo partly drawn): the fold change in [4] (setting [13]) is 1.27 (inactive); in experiment [4] (setting [10]), 0.457. Further, the cell count in experiment [4] (setting [11]) was 1460; in experiment [4] (setting [12]), 1150. Moreover, the z-score in [9] (setting [14]) was 1.29 (inactive); in experiment [9] (setting [15]) it was 0.0967.

The inhibition is the drop in the measured response relative to a control, in per cent.
